Pf Dd2 inh – qHTS Primary assay for Inhibitors of Plasmodium falciparum Dd2 growth in vitro; actives 4.3% (n = 120,000); P. falciparum Dd2 growth, SYBR Green, 72 h; Potency, µM (highest dose often 28.9 µM), for inactives: at the top dose activity, negative = inhibition, actives largely listed as inhibitors; active = well fitted inhibition curve with a large enough effect;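 also: plate controls were DMSO vehicle for no effect and reference drug for full effect; nearly all actives have a fitted effect of over 65% in size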
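Readout: SYBR Green fluorescence, 485 nm excitation, 535 nm emission, after ~16 h lysis at 37C. Before that, Dd2-infected red cells (2.5% hematocrit) grew 72 h with compound, 29 uM top final concentration.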
Active calls of the source: *; i = inactive; ! = not confirmed by another sample; [ ] = another dose, or the depositor's remark. Shown is part of a subset that was picked to be rich in hits. Potency is read from the fitted curve at half-maximal effect.

SMILES	Pf Dd2 inh
CS(=O)(=O)N(C1CC1)C1CCOC2(CCN(C(=O)Nc3ccccc3)CC2)C1 (configuration not stated)	-0.5%
CCC1=Nc2cc(C(=O)NC(C)c3ccccc3)ccc2Sc2ccc(Cl)cc21 (configuration not stated)	8.91µM*
COc1cccc(-c2noc(N3CCCC3)n2)c1OC	-5.3%
COc1ccc(C(C)NC(=O)Cn2c(C)cc3nc4n(c(=O)c32)CCCC4)cc1 (configuration not stated)	i
CCn1c(CN2CCN(Cc3csc(C)n3)CC2)nnc1C1CC(N)C1 (configuration not stated)	-15.6%
CCCNC(=O)N[C@@H]1C[C@H](Cn2cc(COC)nn2)[C@@H](O)[C@H]1O	2.6%[44.1 µM]
CC(C)c1ccc(CC(=O)N2CCCc3ncc(C(=O)Nc4cccnc4)cc32)cc1	0.631µM*
O=C1c2oc3ccccc3c(=O)c2C(c2cccc(O)c2)N1Cc1ccc(F)cc1 (configuration not stated)	14.1µM*
Cc1cccc(N2CCN(S(=O)(=O)c3ccc(F)c(C(=O)Nc4cccc(Cl)c4C)c3)CC2C)c1 (configuration not stated)	-2.6%
Cc1ccc(NC(=O)CSc2cn(CC(=O)N3CCCCCC3)c3ccccc23)cc1	-2.3%
COc1ccc(-c2nn(-c3ccccc3)cc2CN2CCC(C#N)CC2)c(F)c1	11.2µM*
CN(C(=O)c1cc2c(Cl)nc3ccccc3c2s1)c1cccc(C(F)(F)F)c1	-9.1%
Cc1cnc(C(=O)N2CCCC2c2nc(C3CCOCC3)no2)cn1 (configuration not stated)	4.2%
C[C@]1(CO)[C@H]2Cc3sc(NC(=O)COc4ccccc4)nc3[C@@H](CC(=O)O)[C@]2(C)CC[C@H]1O	-0.6%
Cc1cccc(NS(=O)(=O)c2ccc3c(c2)CCN3C(=O)CCC(=O)O)c1C	23.8%
CC(=O)N1CC[C@H](c2nc3ccc(C(F)(F)F)cc3[nH]2)C1	27.4%[44.1 µM]
CN1Cc2nc(Nc3ccc(C(F)(F)F)cc3)ccc2OCC1=O	i
COc1ccc(N2CCN(C(=O)CSc3nc(-c4ccccc4)no3)CC2)cc1	2.82µM*
COc1cccc(CCN(Cc2cccc(C)c2)C(=O)[C@H]2CCC[C@H](O)C2)c1	-13.7%
COc1ccc(CCNC(=O)c2c[nH]n3c(=O)c(Cc4ccccc4Cl)c(C)nc23)cc1OC	10µM*
CC(C)Oc1ccc(CNC(=O)Cn2c(-c3cccs3)cc3ccccc32)cc1	-7.8%
COC(=O)c1nnn(-c2ccc(Cl)cc2)c1C(=O)OC	-2.2%
CN1CCC(NC(=O)c2cccnc2OC2CCNCC2)CC1	-0.5%
O=C([C@@H]1COCC(=O)N1Cc1ccccc1)N1CCN(Cc2ccc3c(c2)OCO3)CC1	31.3%
CNC(=O)CCC1CCN(C(=O)c2ccccc2F)CC1	-5.2%
SMILES	Pf Dd2 inh
CCCCCC(=O)Nc1nc2c(s1)C[C@@H]1[C@](C)(CO)[C@H](O)CC[C@@]1(C)[C@@H]2CC(=O)N[C@H](C)c1ccccc1	5.01µM*
N#C/C(=C/c1cn(Cc2ccccc2Cl)c2ccccc12)C(=O)Nc1cccc(Cl)c1	i
CCOC(=O)c1cc(-c2ccc(C)cc2)n(CC(=O)Nc2cccc(C(C)=O)c2)c1C	i
COc1ccccc1-c1ccc2ncc(Nc3cccc(N[S+](C)(=O)[O-])c3)n2n1	i
Cc1ccc(C(=O)N2CCCC(n3cc(-c4nc(C(C)C)no4)nn3)C2)cc1F (configuration not stated)	i
Cc1ccc(NC(=O)Cn2c(=O)c(-c3noc(C)n3)c3n(c2=O)CCCC3)cc1	-24.8%
CC(C)(C)NC(=O)N1CCC2(CC1)CC(N1CCN(c3ccccc3)CC1)CCO2 (configuration not stated)	i
Cc1cc(C)c(CN2CCCC23Cc2ccccc2CNC3=O)c(C)c1 (configuration not stated)	-4.6%
O=C1NC2(CCCN(Cc3ccccc3)C2)Oc2ccccc21 (configuration not stated)	12.6µM*
Cc1ccccc1C(=O)NCC(c1ccc(N(C)C)cc1)N1CCCC1 (configuration not stated)	-19.5%
CC(=O)N1CCC(NC[C@@H]2C=C(C)[C@H](Cc3nc4ccc(C)cc4[nH]3)C[C@H]2C(C)C)CC1	11.2µM*
COC(=O)[C@@H]1Cc2ncn(Cc3ccccc3)c2CN1S(=O)(=O)Cc1ccccc1	11.2µM*
Cn1ncc(N2CCC(NC(=O)C3CCOC3)CC2)cc1=O (configuration not stated)	-1.2%
COC(=O)[C@@H]1Cc2c([nH]c3ccccc23)[C@H]2C[C@@H](NCc3cccs3)C[C@@H](c3ccccc3F)N21	-28.4%
COc1ccc(CCNC(=O)c2ccc3c(c2)N(Cc2ccccc2Cl)C(=O)c2ccccc2S3)cc1OC	11.2µM*
COc1ccc(Cl)cc1NC(=O)c1nnn(Cc2cccc(C(F)(F)F)c2)c1N	-0.6%
Cn1ncc2c(C(=O)N3CCCC3)cc(-c3ccc([S+](C)(=O)[O-])cc3)nc21	10.5%
Cc1ccc(C2Cn3nnc(-c4noc(COc5ccc(F)cc5)n4)c3CO2)cc1 (configuration not stated)	-23.9%
COc1ccc(Nc2ccc3nnc(-c4ccc(C)cn4)n3n2)cc1	-11.2%[44.1 µM]
c1csc(-c2nc3ccncc3[nH]2)c1	17.8µM*!
CCCCNc1nc2ccccc2c2nc(-c3ccccc3)nn12	3.16µM*
COc1ccc(-c2cc(N3CCCC(NC(=O)c4cccc(C(F)(F)F)c4)C3)n[nH]2)cc1 (configuration not stated)	1.26µM*
O=C(NCc1nnc2cc(-c3nc(C4CC4)no3)ccn12)c1ccoc1	-22.4%
CCOCC(=O)Nc1ccc2ncnc(N3CCCCC3)c2c1	-9.4%
COC(=O)c1ccc(NC(=O)NCCn2nnc3cc(S(=O)(=O)N(C)C)ccc32)cc1	-3.1%
SMILES	Pf Dd2 inh
COCc1noc(CC2CN(C(=O)c3cn(-c4ccccc4)nn3)CCO2)n1 (configuration not stated)	-6.5%
O=C(Cn1cccn1)N1CC[C@@H]2[C@@H](CCC(=O)N2CCc2cnc[nH]2)C1	-17.2%
Cc1cnc(CC2CCCNC2)n1Cc1ccc(F)cc1 (configuration not stated)	-26.0%
COCCNC(=O)c1nc(-c2ccc(F)cc2)c2ccccn12	i
CN1CCN(Cc2ccc(Nc3cnc4ccc(N5CCOCC5)nn34)cc2)CC1	-19.8%[44.1 µM]
Cc1cccc(CNC(=O)Cn2c(-c3cccs3)cc3ccccc32)c1	11.2µM*
CN1C(=O)c2cccn2CC1CNS(=O)(=O)c1ccccc1 (configuration not stated)	-26.3%
COc1cc(NC(=O)CCCN2C(=O)CCn3nc(-c4cn(C)c5ccccc45)cc32)cc(OC)c1	7.94µM*
CNC(=O)c1cccc(-c2cnc(NC(=O)c3ccncc3)c3c2CCO3)c1	5.6%[44.1 µM]
O=C(CCC1CCN(c2cc(NC3CC3)ncn2)CC1)N1CCN(c2ccccc2F)CC1	-9.7%
O=c1c2cc(-c3ccccc3)nn2ccn1CC(O)c1ccccc1 (configuration not stated)	i
COc1ccc(CN2CCNc3cc(-c4ccnc(C)c4)ncc3C2)cc1	i
